From PubChem BioAssay AID1159506 (National Center for Advancing Translational Sciences (NCATS), 2015)
In all, about 59,000 sequences were measured (the read-out: median about -0.00055, lowest 2% from about -2 on). This excerpt belongs to a sample that is enriched for the lowest values.

Test: Identification of proteins required for the processing of the EWS-FLI1 nascent transcript;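 also: robust z of luciferase light less the median z of siRNAs with the same seed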
Conditions: TC32 Ewing sarcoma NR0B1-luc vs CMV-luc (EWS-FLI1 target promoter against control promoter), 48 h; screened at 20 nM (by protocol)
Protocol: Ewing sarcoma (ES) cells depend on the EWS-FLI1 fusion transcription factor for cell survival. Using an assay of EWS-FLI1 activity and genome-wide siRNA screening we have identified proteins required for the processing of the EWS-FLI1 nascent transcript. Parallel genome-wide siRNA-mediated RNAi screens were conducted in Ewing sarcoma TC32 cell lines expressing a luciferase (luc) reporter protein driven by either the promoter of the EWS-FLI1 target gene NR0B1 (TC32-NR0B1-luc) or the CMV promoter (TC32-CMV-luc). Luciferase activity was assessed 48 hours post siRNA-transfection.
Twenty microl of serum-free media containing Lipofectamine RNAiMax (0.05 microl) was added to wells containing siRNA (0.8 pmol). Lipid and siRNA were allowed to complex for 45 min at ambient temperature before addition of 600 cells in RPMI-1640, 20% FBS to yield final transfection mixtures containing 20 nM siRNA in RPMI-1640, 10% FBS. Luciferase expression was measured using OneGlo (Promega, Madison, WI). The genome-wide screening campaign was conducted using Ambion's human genome library version 4.1 (Ambion, Austin TX). This library targets approximately 21000 human genes, three siRNAs per gene. Each siRNA is arrayed in an individual well of a 384-well plate. Parallel transfections were conducted in TC32-NR0B1-luc and TC32-CMV-luc cell lines and luciferase expression (OneGlo, Promega) was assayed 48 h later on a PerkinElmer Envision 2104 Multilabel plate reader (PerkinElmer, Waltham, MA). Qiagen's AllStars Negative control was incorporated on all screening plates for normalization (16 wells per plate). Qiagen, Germantown, MDsiGL4 was incorporated as a positive transfection control (16 wells per plate) on all plates. […] The raw luciferase data for the NR0B1- and CMV-luc screens were normalized and z-score-MAD transformed using standard methods (Chung et al., 2008). The miRNA-like seed sequence of every siRNA was determined and the median z-score for all siRNA sequences with the same seed sequence was calculated. This z-score was subtracted from the z-score associated with each siRNA with that seed sequence to generate a seed-adjusted z-score value (Z) that was used when the results for the three siRNAs corresponding to each gene were compared (Marine et al., 2012)

In order of falling seed-corrected z-score:
1. UCUGUGAACACCGGCAUGU against NCLN  2.18
2. UUUUCGUGAUGCUUGGUCC against NDEL1  1.78
3. UUACGUUCUUGAAAGGCGG against IARS  1.47
4. AAGGUAGGCAAAAUUAUCC against GALNT16  1.35
5. AUAGGUAUCAGGCACCCAG against GABRB2  1.35
6. UUGAGUUCCAAGAGGACCC against TPBG  0.978
7. UUUCAGAUCAUACUCGCCG against VPS33B  0.89
8. UGAACUCCUUCAAUCCUGC against AHSP  0.888
9. AGACAGAUGCGUUUGAUUC against PYDC2  0.835
10. UUGUUGGACAGUUGAAUCG against SEC62  0.834
11. UUCCUUCUUAGGUUUCUUC against LRRC59  0.83
12. AAGUUUAUAUACACUUUUG against NDUFS6  0.771
13. UCACCUUGAAGCUAUAACC against ERCC3  0.757
14. UACAUCUAAUUCACAGUUC against F9  0.676
15. AAAGAUAUCAGGCACCCAG against GABRR3  0.633
16. AAAUGGUCCAGCAAAUUCU against NPPA  0.589
17. UCAAUUGAUUCCUCAAUUC against MCM6  0.575
18. UGUAGAAUGAUCACCAACC against PCNX4  0.471
19. UUGGAGCACUGUAAAGGCC against ZFP14  0.456
20. UUAAUAAGACUUCAAGAUG against MYOCD  0.454
21. AUUGAUAUAAGGAUCAACA against OR5K1  0.45
22. UAAAUUUGCCCUGCUCUUG against OR2B11  0.408
23. UUUCUUAUCUCUGUUGUUC against CRCP  0.4
24. AAAGUUUUCCCUUAUGAUG against MYADML2  0.381
25. UAUGUGGUUAGUCCGUGUG against GTF3C1  0.362
26. UAUGUUCAGCUCGCAUUUC against CMAS  0.259
27. UAAAGAUGCAGAUAAUAAC against NMUR1  0.231
28. AUAGUUCGGAUCACAAUGC against NPSR1  0.18
29. AAAUUAAUCUUCUUCAUUC against COX17  0.109
30. UGAUAUAGGAGUUAGACUG against KRTAP2-2  0.0896
31. UUCCGGUACAAGAUAUUCC against QRSL1  0.059
32. UAUUCACCCAGAACUGUUG against CYP24A1  0.031
33. UUGGACAUGAUGAAAUUCC against EML3  0.0247
34. UUGUCAAACAGGACUGAGU against AZIN2  -0.00443
35. UCUUUAUCAAGUUUACAGG against LANCL3  -0.0126
36. UGUUCUUUAAGCCUUUCCA against BLOC1S5  -0.0488
37. UCAAGAGAAUUCUGUAAUC against C5orf60  -0.0754
38. UAGACGUGCACGAACACGC against MOB3A  -0.135
39. UAGGUCAUAACAGAAUGCU against FLNC  -0.156
40. UACAUGCUCCGCACAGUCC against NOTCH1  -0.17
41. AUAGUACACGAUGAACUCG against RAMP3  -0.177
42. UUCCGGAACAUGAAGUGCC against DYRK1B  -0.257
43. UAUAUCACCAUAUAAUCAC against ADRA2B  -0.259
44. AUAGGGUUUUACAUGAGGC against MYLK  -0.272
45. UGAGGAGCGACAAUCUUCC against TFAP2C  -0.276
46. UUUAGUAACAGCCCAGUUC against CCDC36  -0.277
47. UGCCUGGAGAGAGUGUACG against PGLYRP1  -0.292
48. AAUGGAACAACAGCGGUCC against ZNF217  -0.315
49. UUAGCAUUAAAACAGGUAG against GC  -0.347
50. UGACUGACACUUUCAAAGC against SHC1  -0.358
51. UUGGUGGUCAUUAAGGUUG against PQLC3  -0.378
52. AAUCUGUCUGUAGGUAUCC against TBC1D22B  -0.38
53. AAGGCAUUAAGACUCUUGG against HDAC3  -0.388
54. UUUCGAGAAAUAAUACACC against RPA1  -0.401
55. UCUCGUUAGUGAUUAAGUC against SULF1  -0.403
56. UGUAUUAUGACCUUCGCUC against MORC4  -0.441
57. UUAGCAAGCAUCCUUUCGC against LTN1  -0.45
58. UUCAUGUCCAGGAUAUCCC against OBFC1  -0.538
59. UACCGAUUUGGUAAUAUCG against LY75  -0.557
60. UGAAUAAUACCUAUAAUCC against OR4F6  -0.573
61. UCCUUUACCGAUUUCAGUU against XRCC3  -0.609
62. AGUGUGACAAGAACGUGCC against MYL6P5  -0.946
63. UGUGGGAAAGCAGGUAUCU against ZNF815P  -1.11
64. UAUGCUUUCAAAAGAGUCC against ETS1  -1.16
65. UUUCUUAGGUGUAUUGACC against PRDX1  -1.23
66. AUUGAUGUAAUCUCCGUCC against PTPN7  -1.34
67. UUCCGUUGAUUCUUUCUCC against KAT5  -1.63
68. UCAUGAUCUGCGAAGUUGG against CCDC75P1  -2.24
69. AAACAGAAGAGGGAGUGGG against LINC01567  -2.3
70. UGGGAUCUCAGCUGUAUCC against XAGE1E  -2.37
71. UAAGGUUCGACCUGCAGAG against MNX1-AS1  -2.4
72. UGUGGUACCAGGCUGCUUG against PAQR8  -2.42
73. UAGUUGUCACCAUCCGUGC against DSE  -2.48
74. UGUAGUCACACCAGAGAGG against FAM180B  -2.49
75. UAAACUGCACUUUCCACGG against C12orf49  -2.69
76. UUUCUUAUUGUUGCGGCAG against SNRPD2  -2.78
77. UCUGGUUCUUGUUGGGUAG against ECEL1  -2.81
78. UUACGAAUGACAUCCUUUG against CKAP5  -2.84
79. UUGGGUACCUCAGUCCACA against SNRPD2  -2.98
80. UUUGAUUUCAGCAUCUUCC against TSKS  -3.12
81. UUUGGUGAUAGGGUGCUCG against C5orf60  -3.47
82. UUCACUGUCAGUCCGAUGG against COPZ1  -3.71
83. UUCCUAGAAACCCAGACUG against SPATA31E1  -3.97
84. UCUGGAUCAAAGGGUGUUG against TMEM134  -4.42
85. UAUUCUUACUGAUCGUUUG against FLI1  -6.54
